According to PubChem BioAssay (Tox21):
Values joined by “and” are separate entries in the source; they are usually repeats but may differ in a detail not shown here. Equal values may be shown once. Results filed as inconclusive are left out. Where a call stands in place of a potency, no number is given. The source holds several records for some structures; these can differ, active in one and inactive in another. Active and inactive are the calls of the source. Unless noted, calls follow the shape of the dose curve; as a rule, active = well fitted curve in the direction sought with a large enough effect in the repeat runs; inconclusive = weak or mixed curves; inactive = no such curve, though single readings can be large; an effect the other way counts as inactive or inconclusive.

How the values were obtained:
[1] = qHTS assay to identify small molecule agonists of H2AX - cell viability counter screen (AID 1224847; calls by dose curve;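 also: wild-type CHO-K1 cells; top concentration of the series differs between compounds; nearly all actives have a fitted effect of over 30% in size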)
Summary of the method: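 After overnight plating of 1000 CHO-K1 cells per well, a 15-concentration compound series was applied for 3 hr at 37C. Luminescence from CellTiter-Glo, read following 30 min at room temperature, reflected cell viability.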

[2] = qHTS RealTime-Glo MT Cell Viability Assay in HepG2 cells - 24 hour (AID 1224867); also: nearly all actives have a fitted effect of over 50% in size
Summary of the method: (§1)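 HepG2 suspension premixed with RealTime-Glo reagents is plated at 600 cells per well and left 5 h at 37 C/5% CO2. Compounds in DMSO then go in, and bioluminescence reflecting viable cell number is recorded over 40 h.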

[3] = A CellTox Green Cytotoxicity Assay to monitor cytotoxicity in HEK293 cells - 0 hour (AID 1224869); also: nearly all actives have a fitted effect of over 50% in size
Summary of the method: (§2)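 HEK293 cells, 600/well, were preincubated 5 hours and then exposed to compounds at 37 C for up to 40 hours. A cell-impermeant cyanine dye staining dead-cell DNA was read by fluorescence at 0, 8, 16, 24, 32 and 40 h time points.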

[4] = qHTS RealTime-Glo MT Cell Viability Assay in HepG2 cells - 40 hour (AID 1224870); also: nearly all actives have a fitted effect of over 50% in size
Summary of the method: (§3)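 HepG2 cells (600/well) mixed with RealTime-Glo MT reagent, settled 5 h at 37 C/5% CO2 before compound addition. Nonlytic NanoLuc luminescence from viable-cell prosubstrate reduction read repeatedly during 40 h treatment at 37 C.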

[5] = A CellTox Green Cytotoxicity Assay to monitor cytotoxicity in HEK293 cells - 40 hour (AID 1224871); also: nearly all actives have a fitted effect of over 45% in size; also: potency is read from the fitted curve at half-maximal effect
Summary of the method: as §2

[6] = qHTS RealTime-Glo MT Cell Viability Assay in HEK293 cells - 16 hour (AID 1224872); also: top concentration of the series differs between compounds; nearly all actives have a fitted effect of over 50% in size
Summary of the method: (§4)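 Reads taken at 0, 8, 16, 24, 32 and 40 h from the same wells. HEK293 cells (600/well) carried RealTime-Glo reagents from seeding, with compound added after a 5 h settle at 37 C.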

[7] = A CellTox Green Cytotoxicity Assay to monitor cytotoxicity in HEK293 cells - 24 hour (AID 1224875); also: series mostly up to about 77 µM; nearly all actives have a fitted effect of over 45% in size
Summary of the method: as §2

[8] = A CellTox Green Cytotoxicity Assay to monitor cytotoxicity in HepG2 cells - 16 hour (AID 1224876); also: nearly all actives have a fitted effect of over 45% in size; also: potency is read from the fitted curve at half-maximal effect
Summary of the method: (§5)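 HepG2 cells, 600/well, preincubated 5 h with CellTox Green dye, then exposed to Tox21 compounds in DMSO at 37 C for up to 40 h. Dead-cell DNA fluorescence read at the indicated time point.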

[9] = qHTS RealTime-Glo MT Cell Viability Assay in HepG2 cells - 32 hour (AID 1224877); also: nearly all actives have a fitted effect of over 55% in size
Summary of the method: as §1

[10] = A CellTox Green Cytotoxicity Assay to monitor cytotoxicity in HepG2 cells - 24 hour (AID 1224878); also: nearly all actives have a fitted effect of over 45% in size; also: potency is read from the fitted curve at half-maximal effect
Summary of the method: as §5

[11] = A CellTox Green Cytotoxicity Assay to monitor cytotoxicity in HepG2 cells - 40 hour (AID 1224879); also: nearly all actives have a fitted effect of over 40% in size; also: potency is read from the fitted curve at half-maximal effect
Summary of the method: as §5

[12] = qHTS RealTime-Glo MT Cell Viability Assay in HEK293 cells - 0 hour (AID 1224880)
Summary of the method: (§6)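 600 cells/well were plated with the nonlytic NanoLuc/prosubstrate reagent, pre-incubated 5 h, then given 23 nL of compound in DMSO. Incubation at 37 C for 40 h, with luminescence from viable-cell-reduced substrate read repeatedly from 0 h.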

[13] = A CellTox Green Cytotoxicity Assay to monitor cytotoxicity in HEK293 cells - 32 hour (AID 1224881); also: nearly all actives have a fitted effect of over 40% in size
Summary of the method: as §2

[14] = A CellTox Green Cytotoxicity Assay to monitor cytotoxicity in HepG2 cells - 0 hour (AID 1224882); also: nearly all actives have a fitted effect of over 35% in size
Summary of the method: as §5

[15] = A CellTox Green Cytotoxicity Assay to monitor cytotoxicity in HepG2 cells - 32 hour (AID 1224883); also: nearly all actives have a fitted effect of over 50% in size; also: potency is read from the fitted curve at half-maximal effect
Summary of the method: as §5

[16] = A CellTox Green Cytotoxicity Assay to monitor cytotoxicity in HEK293 cells - 8 hour (AID 1224884); also: nearly all actives have a fitted effect of over 35% in size
Summary of the method: as §2

[17] = qHTS RealTime-Glo MT Cell Viability Assay in HEK293 cells - 32 hour (AID 1224868)
Summary of the method: as §4

[18] = qHTS RealTime-Glo MT Cell Viability Assay in HEK293 cells - 40 hour (AID 1224874); settings: RealTime-Glo luminescence; max response: stronger effect = lower value; also: nearly all actives have a fitted effect of over 50% in size
Summary of the method: as §6

[19] = qHTS RealTime-Glo MT Cell Viability Assay in HepG2 cells - 8 hour (AID 1224873); also: nearly all actives have a fitted effect of over 55% in size
Summary of the method: as §3

| Compound | Potency [1] | outcome [2] | outcome [3] | outcome [4] | Potency [5] | Potency [6] | Potency [7] | Potency [8] | outcome [9] | Potency [10] | Potency [11] | Potency [12] | Potency [13] | outcome [14] | Potency [15] | outcome [16] | Potency [17] | max response [18] | outcome [19] |
| --- | --- | --- | --- | --- | --- | --- | --- | --- | --- | --- | --- | --- | --- | --- | --- | --- | --- | --- | --- |
| CCCSc1ccc2nc(NC(=O)OC)[nH]c2c1 | inactive | inactive | inactive | inactive | inactive | inactive | inactive | inactive | inactive | inactive and 1.9 µM (active) | 1340 nM (active) | inactive | inactive | inactive | inactive and 1.51 µM (active) | inactive | – | – | – |
| CCN(CC)c1ccc(C(=O)c2ccccc2C(=O)O)c(O)c1 | inactive | inactive | inactive | – | inactive | inactive | inactive | inactive | inactive | inactive | inactive | inactive | inactive | inactive | inactive | inactive | inactive | -1.39% (inactive) and 2.11% (inactive) | – |
| CCCCCC/C(C=O)=C\c1ccccc1 | inactive | inactive | inactive | – | 44.1 µM (active) and inactive | inactive | inactive | inactive | inactive | inactive | inactive | inactive | inactive | inactive | inactive | inactive | inactive | -10.1% (inactive) and 0.846% (inactive) | inactive |
| Cc1ccc2oc(=O)ccc2c1 | inactive | inactive | inactive | – | inactive | inactive | inactive | inactive | inactive | inactive | inactive | inactive | inactive | inactive | inactive | inactive | inactive | – | inactive |
| C#C[C@]1(O)CC[C@H]2[C@@H]3CCC4=CC(=O)CC[C@@H]4[C@H]3CC[C@@]21C | inactive | inactive | inactive | – | inactive | inactive | inactive | inactive | inactive | inactive | inactive | inactive | – | inactive | inactive | inactive | inactive | -16% (inactive) | inactive |
| CCCCCCCC(=O)OC | inactive | inactive | inactive | – | inactive | inactive | inactive | inactive | inactive | inactive | inactive | inactive | inactive | inactive | inactive | inactive | inactive | -1.2% (inactive) and 5.05% (inactive) | inactive |
| O=C(O)CCCCCCCCCCC(=O)O | inactive | inactive | inactive | inactive | inactive | inactive | inactive | – | inactive | inactive | inactive | inactive | inactive | inactive | inactive | inactive | inactive | – | – |
| COc1ccc(NC(C)=O)cc1N | inactive | inactive | inactive | – | inactive | inactive | inactive | inactive and 21.9 µM (active) | inactive | inactive and 49 µM (active) | inactive and 43.6 µM (active) | inactive | inactive | inactive | inactive and 43.6 µM (active) | inactive | inactive | 6.82% (inactive) and 6.45% (inactive) | inactive |
| CCCCC(CC)COC(=O)CCCCC(=O)OCC(CC)CCCC (centres undefined) | inactive | inactive | inactive | – | inactive | inactive | inactive | inactive | inactive | inactive | inactive and 2.45 µM (active) | inactive | – | inactive | inactive and 2.45 µM (active) | inactive | inactive | – | inactive |
| CCCCCOC(C)=O | inactive | inactive | inactive | – | inactive | inactive | inactive | inactive | inactive | inactive | inactive | inactive | inactive | inactive | inactive | inactive | inactive | -23.8% (inactive) and 1.43% (inactive) | – |
| CC1=CC(=O)NS(=O)(=O)O1 | inactive | inactive | inactive | – | inactive | inactive | inactive | – | inactive | inactive | inactive | inactive | – | inactive | inactive | inactive | inactive | – | – |
| O=C(O)c1cc(=O)c2c(OCC(O)COc3cccc4oc(C(=O)O)cc(=O)c34)cccc2o1 | inactive | inactive | inactive | – | inactive | inactive | inactive | – | inactive | inactive | inactive | inactive | inactive | inactive | inactive | inactive | inactive | 0.302% (inactive) and 1.24% (inactive) | inactive |
| CCCCCCCCCC | inactive | inactive | inactive | – | inactive | inactive | inactive | inactive | inactive | inactive | inactive | inactive | – | inactive | inactive | inactive | inactive | 1.13% (inactive) and 22.3% (inactive) | inactive |
| c1ccc2scnc2c1 | inactive | inactive | inactive | inactive | inactive | inactive | inactive | – | inactive | inactive | inactive | inactive | inactive | inactive | inactive | inactive | inactive | – | – |
